According to PubChem BioAssay (NCATS):
Several values for one entry are separate records, joined by “and”; a condition that tells them apart may be missing. Equal entries are not always repeated. Results filed as inconclusive are left out. A call without a number means that no potency is given here. Values without a mark were called inactive. Activity calls are given as the source filed them. Calls follow the shape of the dose curve; as a rule, active = well fitted curve in the direction sought with a large enough effect; inconclusive = small, poorly fitted or top-dose-only effect, or another doubt; inactive = no such curve, though single readings can be large; an effect the other way counts as inactive or inconclusive.

How the values were obtained:
[1] = Quantitative highthroughput screen to assess conditional lethalithy of NOMO1 cells grown in RPMI1640 with untreated serum (RPMI+s) (AID 1963876); also: nearly all actives have a fitted effect of over 35% in size; also: potency is read from the fitted curve at half-maximal effect
Summary of the method: (§1)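 Each medium arm—HPLM with 10% dialyzed FBS, or RPMI1640 with 5 mM glucose and 10% untreated or dialyzed FBS—was screened against an 11-point, 3-fold compound titration for 48 h at 37 °C, with CellTiter-Glo luminescence as endpoint.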

[2] = Quantitative highthroughput screen to assess conditional lethalithy of NOMO1 cells grown in Human Plasma-Like Medium with dialyzed fetal bovine serum (HPLM+ds) (AID 1963878); also: nearly all actives have a fitted effect of over 35% in size; also: potency is read from the fitted curve at half-maximal effect
Summary of the method: as §1

[3] = Quantitative highthroughput screen to assess conditional lethalithy of P12 Ichikawa cells grown in Human Plasma-Like Medium with dialyzed fetal bovine serum (HPLM+ds) (AID 1963879); details: Potency: viability; also: nearly all actives have a fitted effect of over 35% in size; also: potency is read from the fitted curve at half-maximal effect; as to viability: series mostly up to about 46 µM
Summary of the method: as §1

[4] = Quantitative highthroughput screen to assess conditional lethalithy of P12 Ichikawa cells grown in RPMI1640 with dialyzed fetal bovine serum (RPMI+ds) (AID 1963880); details: Potency: P12-Ichikawa viability; also: nearly all actives have a fitted effect of over 35% in size; also: potency is read from the fitted curve at half-maximal effect
Summary of the method: as §1

[5] = Quantitative highthroughput screen to assess conditional lethalithy of SEM cells grown in Human Plasma-Like Medium with dialyzed fetal bovine serum (HPLM+ds) (AID 1963882); also: nearly all actives have a fitted effect of over 35% in size; also: potency is read from the fitted curve at half-maximal effect; as to viability: series mostly up to about 46 µM
Summary of the method: as §1

[6] = Quantitative highthroughput screen to assess conditional lethalithy of SEM cells grown in RPMI1640 with unreated serum (RPMI+s) (AID 1963883); also: nearly all actives have a fitted effect of over 35% in size; also: potency is read from the fitted curve at half-maximal effect
Summary of the method: as §1

[7] = Cellular viability qHTS for adrenocortical cancer (ACC) cell line SW-13 (AID 1963989); details: SW-13 ACC cells viability, CellTiter-Glo, 48 h; activity (max response): active compounds read low;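 also: cells grown in serum-free medium with ITS supplement; nearly all actives have a fitted effect of over 65% in size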
Summary of the method: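 Compound titrations (up to 46 uM final, in DMSO) were applied to SW-13 cells for 48 h at 37C/5% CO2. Reading used CellTiter-Glo after 20 min at room temperature; fitted curves yielded IC50 and efficacy.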

[8] = Quantitative highthroughput screen to assess conditional lethalithy of P12 Ichikawa cells grown in RPMI1640 with untreated serum (RPMI+s) (AID 1963881); details: Potency: viability; also: nearly all actives have a fitted effect of over 35% in size; also: potency is read from the fitted curve at half-maximal effect; as to viability: series mostly up to about 46 µM
Summary of the method: as §1

[9] = Quantitative highthroughput screen to assess conditional lethalithy of SEM cells grown in RPMI1640 with dialyzed fetal bovine serum (RPMI+ds) (AID 1963884); also: nearly all actives have a fitted effect of over 35% in size; also: potency is read from the fitted curve at half-maximal effect; as to viability: series mostly up to about 46 µM
Summary of the method: as §1

[10] = Cellular viability qHTS for adrenocortical cancer (ACC) cell line NCI-H295R (AID 1963990); also: nearly all actives have a fitted effect of over 60% in size; also: potency is read from the fitted curve at half-maximal effect
Summary of the method: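 Readout: CellTiter-Glo luminescence, 20 min RT. Exposure: 48 h, 37C/5% CO2. Cells: NCI-H295R, ITS-DMEM serum-free. Range: up to 46 uM. Analysis: 4PL fit, IC50 plus efficacy.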

[11] = Quantitative highthroughput screen to assess conditional lethalithy of NOMO1 cells grown in RPMI1640 with dialyzed fetal bovine serum (RPMI+ds) (AID 1963877); also: nearly all actives have a fitted effect of over 30% in size; also: potency is read from the fitted curve at half-maximal effect; as to viability: series mostly up to about 46 µM
Summary of the method: as §1

SMILES | Potency [1] | Potency [2] | Potency [3] | Potency [4] | Potency [5] | Potency [6] | activity (max response) [7] | Potency [8] | Potency [9] | Potency [10] | Potency [11]
O=c1c(O)c(-c2cc(O)c(O)c(O)c2)oc2cc(O)cc(O)c12 | inactive | inactive | inactive | inactive | inactive | inactive | -0.163% |  |  |  | 
COc1nc(-c2ccc3c(c2)OCO3)n(-c2ccc(NC(=O)CSc3ccccc3)cc2)n1 | 23.5 µM (active) | 20.9 µM (active) | inactive | inactive | inactive | inactive |  | inactive | inactive | inactive | 
CC(C)(C)NC(=O)[C@H]1CN(Cc2cccnc2)CCN1C[C@@H](O)C[C@@H](Cc1ccccc1)C(=O)N[C@H]1c2ccccc2C[C@H]1O | inactive |  |  |  | inactive |  |  |  |  |  | inactive
CC1=C(C(=O)O)N2C(=O)[C@@H](NC(=O)C(N)c3ccccc3)[C@H]2SC1 (some centres undefined) | inactive | inactive | inactive | inactive | inactive | inactive |  | inactive | inactive |  | 
O=C1CN2Cc3c(ccc(Cl)c3Cl)N=C2N1 | inactive |  |  |  | inactive |  | 2.15% |  |  | inactive | inactive
CC[C@H]1OC(=O)[C@H](C)C(=O)[C@H](C)[C@@H](O[C@H]2O[C@H](C)C[C@H](N(C)C)[C@@H]2O)[C@](C)(OC)C[C@@H](C)C(=O)[C@H](C)[C@H]2N(CCCCn3cnc(-c4cccnc4)c3)C(=O)O[C@]12C | inactive | inactive | inactive | inactive | inactive | inactive |  | inactive | inactive |  | 
CCOc1cc2ncc(C#N)c(Nc3ccc(F)c(Cl)c3)c2cc1NC(=O)C=CCN(C)C | 16.6 µM (active) | 4.69 µM (active) | 3.72 µM (active) | 5.26 µM (active) | 1.32 µM (active) | 0.418 µM (active) |  |  | 0.743 µM (active) |  | 
CS(=O)(=O)c1ccc(C(=O)Nc2ccc(Cl)c(-c3ccccn3)c2)c(Cl)c1 | inactive | inactive | inactive | inactive | inactive |  | -0.792% | inactive | inactive | inactive | 
COc1cc(N2CCN(C)CC2)ccc1Nc1nc(N)c(C(=O)c2c(Cl)cccc2Cl)s1 | inactive |  |  |  |  | 20.9 µM (active) |  |  | 20.9 µM (active) |  | inactive
CN1[C@@H]2CCC[C@@H]1CC(NC(=O)c1nn(C)c3ccccc13)C2 (some centres undefined) | inactive | inactive | inactive | inactive | inactive | inactive |  | inactive | inactive |  | 
C[C@@H]1CCN(C(=O)CC#N)C[C@H]1N(C)c1ncnc2[nH]ccc12 | inactive | inactive | inactive | inactive | inactive | inactive |  | inactive | inactive |  | 
CCOc1cc(N)c(Cl)cc1C(=O)NCC1CN(Cc2ccc(F)cc2)CCO1 (centres undefined) | inactive | inactive | inactive | inactive | inactive | inactive | -20% and -11.9% | inactive | inactive | inactive | 
CC1(C)O[C@@H]2C[C@@H]3[C@H]4C[C@@H](F)C5=CC(=O)C=C[C@]5(C)[C@@]4(F)[C@@H](O)C[C@]3(C)[C@]2(C(=O)CO)O1 | inactive | inactive |  |  |  |  |  |  |  |  | 
COc1cc(Nc2ncc(F)c(Nc3ccc4c(n3)NC(=O)C(C)(C)O4)n2)cc(OC)c1OC | 5.9 µM (active) | 4.69 µM (active) | 4.18 µM (active) | 5.26 µM (active) | 1.66 µM (active) | 1.48 µM (active) |  | 5.26 µM (active) | 1.66 µM (active) |  | 
NS(=O)(=O)c1ccc(NC2=CC(=O)c3ccccc3C2=O)cc1 | inactive | inactive | inactive | inactive |  |  | -24.7% | inactive |  | 3.98 µM (active) | 
O=C(O)c1ccc(O)c2ncc(N3CCOCC3)cc12 | inactive |  |  |  |  |  | -5.09% |  | 18.7 µM (active) | inactive | inactive
CC(=O)O[C@@]12CO[C@H]1C[C@H](O)[C@@]1(C)C(=O)[C@H](O)C3=C(C)[C@@H](OC(=O)C(O)[C@@H](NC(=O)OC(C)(C)C)c4ccccc4)C[C@@](O)([C@@H](OC(=O)c4ccccc4)[C@@H]21)C3(C)C (some centres undefined) | inactive |  |  |  | inactive |  |  |  | inactive |  | inactive
C[C@@H](O)[C@H]1C(=O)N2C(C(=O)OCOC(=O)C(C)(C)C)=C(SC3CN(C4=NCCS4)C3)[C@H](C)[C@H]12 | inactive |  |  |  | inactive |  |  |  | inactive |  | 7.43 µM (active)
OC[C@H]1O[C@@H](O[C@H]2[C@@H](O)[C@@](O)(CO)O[C@@H]2CO)[C@H](O)[C@@H](O)[C@@H]1O | inactive |  |  |  |  | inactive |  |  | inactive |  | inactive
Cc1cccc(C=NNc2cc(N3CCOCC3)nc(OCCc3ccccn3)n2)c1 | 2.09 µM (active) |  |  |  |  | 11.8 µM (active) |  |  | 14.8 µM (active) |  | 1.05 µM (active)
